{"source": "the antibiotic and cytotoxicity screens of Wong et al. (2023)", "note": "Hit rate of the full screen: of about 39,000 compounds, about 1,500 (3.8%) were called active. This is one part of a sample in which actives are shown more often than they occur.", "data": [{"tested_on": "HSkMC (human skeletal muscle cells)", "assay": "cytotoxicity call (relative viability < 0.9)", "conditions": "10 µM", "values": [{"smiles": "C[C@H]1CCCCO[C@H](CN(C)CC2CC2)[C@@H](C)CN([C@@H](C)CO)C(=O)c2cc(NC(=O)Nc3ccc(C(F)(F)F)cc3)ccc2O1", "cytotoxicity call": "inactive"}, {"smiles": "C=CCOC(=O)[C@H]1[C@@H]2C(=O)O[C@@H](c3ccccc3)[C@@H](c3ccccc3)N2[C@@H](c2ccc(OCCOC(=O)[C@@H]3C[C@@H]4C(=O)N[C@@H](CCCCNC(C)=O)C(=O)N4[C@@H]3c3ccc(O)cc3)cc2)[C@]12C(=O)Nc1ccccc12", "cytotoxicity call": "inactive"}, {"smiles": "CC(=O)O[C@H]1C[C@@]2(C)[C@H]3CC=C4[C@@H](C[C@@H](O[C@H]5O[C@@H](CO)[C@@H](O)[C@@H](O)[C@@H]5O)[C@@H](O)C4(C)C)[C@@]3(C)CC[C@@]2(C)[C@@H]1C(C)(O)C(=O)CCC(C)(C)O", "note": "(stereo partly specified)", "cytotoxicity call": "inactive"}, {"smiles": "O=C(NO)c1cn(-c2ccc(C[C@H]3C(=O)O[C@@H](Cc4ccccc4)[C@H]4[C@@H]5C=CCCC=C5CN43)cc2)nn1", "cytotoxicity call": "inactive"}, {"smiles": "COC(=O)[C@@H]1OC(=O)[C@H]2O[C@@]23[C@]2(C)[C@@H](O)C[C@H]4C(C)(C)[C@H](OC(C)=O)C[C@H](OC(C)=O)[C@]4(C)[C@@H]2CC[C@@]13C", "cytotoxicity call": "inactive"}, {"smiles": "CO[C@@]12[C@H](COC(N)=O)C3=C(C(=O)C(C)=C(N)C3=O)N1C[C@@H]1N[C@@H]12", "cytotoxicity call": "inactive"}, {"smiles": "O=C1NCCCc2occc21", "cytotoxicity call": "inactive"}, {"smiles": "COC(=O)[C@]12CCC(C)(C)C[C@H]1[C@H]1C(=O)C=C3[C@@]4(C)C=C(C#N)C(=O)C(C)(C)[C@@H]4CC[C@@]3(C)[C@]1(C)CC2", "cytotoxicity call": "active"}, {"smiles": "C=CCNC1=C2C[C@H](C)C[C@H](OC)[C@@H](O)[C@H](C)/C=C(\\C)[C@H](OC(N)=O)[C@H](OC)/C=C/C=C(\\C)C(=O)NC(=CC1=O)C2=O", "cytotoxicity call": "active"}, {"smiles": "COc1ccc(S(=O)(=O)N2C[C@H](O)COC[C@@H]3O[C@H](CC(=O)N[C@@H]4CCN(Cc5ccccc5)C4)CC[C@H]32)cc1", "cytotoxicity call": "inactive"}, {"smiles": "COc1ccc(NC(=O)N(C)C[C@H]2OCCCC[C@H](C)Oc3ccc(NC(=O)Nc4ccc(F)cc4)cc3C(=O)N([C@H](C)CO)C[C@@H]2C)cc1", "cytotoxicity call": "inactive"}, {"smiles": "C[C@@H]1CN([C@H](C)CO)C(=O)c2cc(NS(=O)(=O)c3ccc(F)cc3)ccc2O[C@@H]1CN(C)S(=O)(=O)c1cn(C)cn1", "cytotoxicity call": "inactive"}, {"smiles": "COc1cc([C@@H]2c3cc4c(cc3[C@@H](O[C@@H]3O[C@@H]5CO[C@@H](C)O[C@H]5[C@H](O)[C@H]3O)[C@@H]3COC(=O)[C@@H]23)OCO4)cc(OC)c1O", "cytotoxicity call": "inactive"}, {"smiles": "C[C@@H]1CN([C@H](C)CO)C(=O)c2cccc(NC(=O)Nc3ccc(C(F)(F)F)cc3)c2O[C@@H]1CN(C)C(=O)Nc1ccccc1", "cytotoxicity call": "active"}, {"smiles": "C[C@@H]1CN([C@@H](C)CO)C(=O)c2cc(NC(=O)Nc3ccc(C(F)(F)F)cc3)ccc2O[C@H]1CN(C)Cc1ccccc1", "cytotoxicity call": "active"}, {"smiles": "COc1ccc2c3c([nH]c2c1)[C@@H](CO)N(C[C@]13CCN(CC1)Cc1ccc(cc1)F)C(=O)Nc1ccc(cc1)F", "cytotoxicity call": "active"}, {"smiles": "CC(C)NC(=O)N1Cc2cc(C(=O)NC3CCCCC3)nc(-c3cccc(-c4cccnc4)c3)c2[C@@H]1CCO", "cytotoxicity call": "inactive"}, {"smiles": "C[C@@H]1CCCCO[C@H](CN(C)C(=O)NC2CCCCC2)[C@H](C)CN([C@H](C)CO)C(=O)c2cc(NC(=O)Nc3ccc(C(F)(F)F)cc3)ccc2O1", "cytotoxicity call": "active"}, {"smiles": "Cc1cc(C)c(C)c(C(=O)O)c1C", "cytotoxicity call": "inactive"}, {"smiles": "C[C@@H]1CN([C@@H](C)CO)C(=O)c2cc(NS(=O)(=O)c3ccc(F)cc3)ccc2O[C@@H](C)CCCCO[C@@H]1CN(C)Cc1ccc(C(F)(F)F)cc1", "cytotoxicity call": "inactive"}, {"smiles": "CCOC(=O)C1=CC(OC(CC)CC)C(NC(C)=O)C(N)C1.O=P(O)(O)O", "note": "(stereo unspecified)", "cytotoxicity call": "inactive"}, {"smiles": "C[C@@H]1CN([C@H](C)CO)S(=O)(=O)c2ccc(C#CC3CC3)cc2O[C@@H]1CN(C)Cc1ccc(F)cc1", "cytotoxicity call": "inactive"}, {"smiles": "CC(=O)OC1CCC2(C)C(CCC3C2CC(=O)C2(C)C3CC3OC4(CCC(C)CO4)C(C)C32)C1", "note": "(stereo unspecified)", "cytotoxicity call": "inactive"}, {"smiles": "CNC[C@H]1OCCCC[C@@H](C)Oc2ccc(NS(=O)(=O)c3cn(C)cn3)cc2C(=O)N([C@@H](C)CO)C[C@@H]1C", "cytotoxicity call": "inactive"}, {"smiles": "CC(C)CC#Cc1ccc2c(c1)O[C@H](CN(C)C(=O)c1ccncc1)[C@@H](C)CN([C@H](C)CO)S2(=O)=O", "cytotoxicity call": "inactive"}, {"smiles": "C[C@@H]1O[C@@H](O[C@H]2[C@H](O[C@H]3[C@H](O)[C@@H](C(=O)O)O[C@@H](O[C@H]4CC[C@]5(C)[C@H]6CC[C@]78OC[C@@]9(CCC(C)(C)C[C@@H]97)[C@H](O)C[C@@]8(C)[C@]6(C)CC[C@H]5C4(C)C)[C@@H]3OC3O[C@H](CO)[C@@H](O)[C@H](O)[C@H]3O)O[C@H](CO)[C@H](O)[C@@H]2O)[C@H](O)[C@H](O)[C@H]1O", "note": "(stereo partly specified)", "cytotoxicity call": "active"}, {"smiles": "C[C@@H]1CN([C@H](C)CO)S(=O)(=O)c2ccc(C#Cc3ccccc3)cc2O[C@@H]1CN(C)S(C)(=O)=O", "cytotoxicity call": "inactive"}, {"smiles": "CO[C@@H]1CN(C)C(=O)c2cc(NC(=O)C3CC3)ccc2OC[C@H](C)N(C(=O)C2CCOCC2)C[C@H]1C", "cytotoxicity call": "inactive"}, {"smiles": "COc1ccc(CN(C)C[C@H]2OCCCC[C@H](C)Oc3ccc(NC(=O)Nc4ccccc4)cc3C(=O)N([C@@H](C)CO)C[C@@H]2C)cc1", "cytotoxicity call": "inactive"}, {"smiles": "CN1CCN(C(=O)C[C@@H]2CC[C@@H]3[C@H](COC[C@H](O)CN3C(=O)C3CCCC3)O2)CC1", "cytotoxicity call": "inactive"}, {"smiles": "COc1ccc(NC(=O)Nc2ccc3c(c2)CC(=O)N([C@H](C)CO)C[C@H](C)[C@H](CN(C)Cc2ccc(C(F)(F)F)cc2)O3)cc1", "cytotoxicity call": "inactive"}, {"smiles": "C[C@H](CO)N1C[C@H](C)[C@H](CN(C)C(=O)Nc2cccc3ccccc23)OCc2cnnn2CCCC1=O", "cytotoxicity call": "inactive"}, {"smiles": "C[C@@H]1CN([C@H](C)CO)C(=O)c2cccc(NC(=O)Nc3ccc(C(F)(F)F)cc3)c2O[C@H]1CN(C)Cc1ccc(C(F)(F)F)cc1", "cytotoxicity call": "inactive"}, {"smiles": "C[C@H]1O[C@@H](O[C@H]2[C@@H](O)C[C@H](O[C@H]3[C@@H](O)C[C@H](O[C@H]4CC[C@@]5(C)[C@H](CC[C@@H]6[C@@H]5C[C@@H](O)[C@@]5(C)[C@@H](C7=CC(=O)OC7)CC[C@]65O)C4)O[C@@H]3C)O[C@@H]2C)C[C@H](O)[C@@H]1O", "cytotoxicity call": "active"}, {"smiles": "C[C@H]1CN([C@@H](C)CO)C(=O)Cc2cc(NS(=O)(=O)c3ccc(F)cc3)ccc2O[C@@H]1CN(C)Cc1ccc(Oc2ccccc2)cc1", "cytotoxicity call": "inactive"}, {"smiles": "C[C@H](CO)N1C[C@H](C)[C@H](CN(C)C(=O)NC2CCCCC2)Oc2c(NC(=O)Nc3cccc4ccccc34)cccc2C1=O", "cytotoxicity call": "active"}, {"smiles": "COc1ccc(COC[C@@]23Oc4ccccc4[C@@H](NC(=S)N2C)[C@@H]3CO[Si](C)(C)C(C)(C)C)cc1", "cytotoxicity call": "inactive"}, {"smiles": "C=C(C)C1CCC2(C)CCC3(C)C(CCC4C5(C)CCC(O)C(C)(C)C5CCC43C)C12", "note": "(stereo unspecified)", "cytotoxicity call": "inactive"}, {"smiles": "C[C@@H]1CCCCO[C@@H](CN(C)C(=O)Nc2ccc(C(F)(F)F)cc2)[C@@H](C)CN([C@H](C)CO)C(=O)c2cc(NC(=O)CCCCCC(=O)Nc3ccccc3N)ccc2O1", "cytotoxicity call": "inactive"}, {"smiles": "COc1ccc(S(=O)(=O)Nc2ccc3c(c2)CC(=O)N([C@@H](C)CO)C[C@@H](C)[C@@H](CN(C)Cc2ccc(Oc4ccccc4)cc2)O3)cc1", "cytotoxicity call": "inactive"}, {"smiles": "CCOC(=O)c1ccc(N)cc1", "cytotoxicity call": "inactive"}, {"smiles": "C[C@H](CO)N1C[C@H](C)[C@H](CN(C)Cc2ccc(Cl)c(Cl)c2)Oc2ccc(NS(=O)(=O)c3ccccc3)cc2CC1=O", "cytotoxicity call": "inactive"}, {"smiles": "C[C@H](CO)N1C[C@H](C)[C@@H](CN(C)C(=O)Nc2cccc3ccccc23)Oc2ccc(NC(=O)Nc3ccc(F)cc3)cc2C1=O", "cytotoxicity call": "inactive"}, {"smiles": "CCNC(=O)C[C@@H]1C=C[C@@H](NC(=O)C2CC2)[C@@H](CO)O1", "cytotoxicity call": "inactive"}, {"smiles": "CCNC(=O)C[C@H]1C=C[C@@H](NC(=O)C2CC2)[C@H](CO)O1", "cytotoxicity call": "inactive"}, {"smiles": "C=CCNC1=C2C[C@@H](C)C[C@H](OC)[C@H](O)[C@@H](C)/C=C(\\C)[C@H](OC(N)=O)[C@@H](OC)/C=C\\C=C(/C)C(=O)NC(=CC1=O)C2=O", "cytotoxicity call": "active"}]}]}
